Assay results published in PubChem BioAssay (NCATS).
Records with an inconclusive call do not appear. Active and inactive are the calls of the source. Unless noted, calls come from the whole dose curve; as a rule, active = well fitted curve in the direction sought with a large enough effect; inconclusive = small, poorly fitted or top-dose-only effect, or another doubt; inactive = no such curve, though single readings can be large; an effect the other way counts as inactive or inconclusive.

Columns and labels:
[1] = Confirmation and Secondary Assay for Modulators of Hemoglobin Beta Chain Splicing at IVS2 654 locus (AID 910);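 note: per-well total GFP intensity by laser scanning cytometry after 2-day treatment; % of control where 0% means no effect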
Outline: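 HeLa cells stably carrying EGFP interrupted by mutant beta-globin IVS2-654 intron (CMV-driven) were treated with compound for 2 days at 37C; corrected splicing was scored as total peak GFP intensity per well (488 nm excitation, 500-520 nm emission).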

[2] = Confirmation and Secondary Assay for Modulators of Hemoglobin Beta Chain Splicing at IVS2 705 locus (AID 930);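 note: HeLa cells stably expressing the EGFP-705 splicing reporter; GFP fluorescence per well restored by corrected splicing of the IVS2-705 intron in EGFP; % of control where 0% means no effect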
Outline: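 Assay measures total GFP intensity per well in HeLa EGFP-705 cells after 2 days with compound; mis-splicing normally truncates EGFP, so fluorescence indicates corrected splicing.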

[3] = qHTS Assay for Lipid Storage Modulators (AID 1519; calls by dose curve; for activity change, negative = inhibition: % is set by controls: 0 for no effect and ±100 for the full control effect); conditions: Drosophila S3 cells, BODIPY lipid droplet/cell ratio, laser cytometry, cells loaded with oleic acid
Outline: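 Cells seeded at 5,000 per well were treated with compounds over a concentration series and loaded with oleic acid (400 uM, as added). Lipid droplet fluorescence (488 nm excitation, 500-530 nm channel) was read by laser-scanning cytometry and normalized to 20 uM Triacsin C.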

Furin (Homo sapiens) = Furin (Homo sapiens) (UniProt P09958); test: Furin counterscreen qHTS for Zika virus inhibitors (AID 1347149);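 note: purified recombinant full-length human furin enzyme at 5 nM; fluorescence gain from furin cutting a BOC-RVRR-AMC peptide substrate over 15 min; top concentration of the series differs between compounds; plate controls were no-inhibitor control for no effect and no-enzyme control for full effect; nearly all actives have a fitted effect of over 70% in size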
Furin (Homo sapiens), sequence (P09958 whole entry, looked up): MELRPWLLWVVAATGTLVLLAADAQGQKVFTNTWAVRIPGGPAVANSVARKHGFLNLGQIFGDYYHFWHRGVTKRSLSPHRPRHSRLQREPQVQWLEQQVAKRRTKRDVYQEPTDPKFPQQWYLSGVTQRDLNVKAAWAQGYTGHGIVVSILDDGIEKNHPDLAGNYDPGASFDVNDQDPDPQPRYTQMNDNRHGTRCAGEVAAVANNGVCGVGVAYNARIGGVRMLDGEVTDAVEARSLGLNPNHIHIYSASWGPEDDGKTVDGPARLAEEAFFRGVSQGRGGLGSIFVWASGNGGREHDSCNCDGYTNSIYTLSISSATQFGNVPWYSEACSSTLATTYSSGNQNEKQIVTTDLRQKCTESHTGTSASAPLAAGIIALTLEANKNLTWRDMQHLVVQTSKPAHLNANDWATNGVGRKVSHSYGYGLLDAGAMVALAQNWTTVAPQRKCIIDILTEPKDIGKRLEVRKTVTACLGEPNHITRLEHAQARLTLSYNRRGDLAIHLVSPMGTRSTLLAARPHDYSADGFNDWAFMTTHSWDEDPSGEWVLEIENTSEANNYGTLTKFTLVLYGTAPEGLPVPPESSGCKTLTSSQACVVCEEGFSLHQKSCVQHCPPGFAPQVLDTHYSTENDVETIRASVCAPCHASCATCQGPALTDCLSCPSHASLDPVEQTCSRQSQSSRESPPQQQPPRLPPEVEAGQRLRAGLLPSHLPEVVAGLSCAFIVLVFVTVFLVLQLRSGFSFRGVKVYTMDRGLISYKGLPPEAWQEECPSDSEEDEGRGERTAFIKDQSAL
Outline: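 Counterscreen measures cleavage of 2 microM BOC-RVRR-AMC, below its ~15 microM Km, by 5 nM full-length human furin at pH 7.0 after a 15-min compound preincubation. Inhibition derives from the 15-min fluorescence increase at 37C.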

[4] = Confirmatory screen GU Rhodamine qHTS for Zika virus inhibitors qHTS (AID 1347157); note: potency is the fitted concentration of half-maximal effect; nearly all actives have a fitted effect of over 70% in size
Outline: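 Unlinked NS2B/NS3, 25 nM; Rhod110 peptide, 1.5 microM; compounds, up to 114 microM. Reaction run 15 min at RT in 10 mM Tris-HCl pH 8.0, 0.01% Tween 20; kinetic fluorescence change fitted with a 4-parameter Hill model.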

[5] = ZIKV-mCherry secondary qHTS for Zika virus inhibitors (AID 1347158); note: top concentration of the series differs between compounds
Outline: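 Read-out is percent infection: mCherry-positive Vero cells (nuclear-proximal intensity >450 RFU, 3 SD above negative controls) counted by high-content imaging of Hoechst-stained, PFA-fixed wells after 48-72 h with ZIKV-mCherry at MOI 1 and compound.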

[6] = system: Zika virus NS2B-NS3 protease (linked construct); test: Primary screen NINDS Rhodamine qHTS for Zika virus inhibitors (AID 1347160); note: potency is the fitted concentration of half-maximal effect; nearly all actives have a fitted effect of over 55% in size
Outline: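 Enzyme (25 nM, linked NS2B-NS3) was preincubated 15 min with compound in 10 mM Tris-HCl pH 8.0, 0.01% Tween 20. Rhodamine110 substrate (1.5 microM) was then added and fluorescence read at start and after 15 min.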

[7] = Confirmatory screen NINDS Rhodamine qHTS for Zika virus inhibitors (AID 1347161); note: potency is the fitted concentration of half-maximal effect; nearly all actives have a fitted effect of over 60% in size
Outline: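 qHTS dose-response: 25 nM linked protease, pH 8.0 Tris/Tween buffer, cpd titration, 15 min RT preinc, 1.5 microM Rhod110 peptide, 15 min reaction (~15% conversion), Ex480/Em540; 4-parameter Hill fit.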

[8] = system: Zika virus NS2B-NS3 protease (linked construct); test: 384 well plate NINDS Rhodamine confirmatory qHTS for Zika virus inhibitors (AID 1347164);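 note: fluorescence from protease cleavage of Ac-LKRR-rhodamine 110 substrate; potency is the fitted concentration of half-maximal effect; nearly all actives have a fitted effect of over 65% in size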
Outline: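 Linked protease at a final 5 nM, 30 nM or 60 nM was preincubated ~15 min with compounds, then given 10 microM Ac-LKRR-Rhodamine 110. Fluorescence (ex 485/em 538 nm) after 25 min in the dark at room temperature.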

[9] = OV-KATE Cancer Cell Toxicity qHTS against the NCATS CANVASS Library (AID 1347345); note: % is set by controls: 0 for no effect and ±100 for the full control effect
Outline: (§1)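 Following a 4 h pre-incubation of 1000 seeded cells, compounds were pinned in an 11-pnt dilution series and left for 72 h; viability then came from CellTiter-Glo.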

[10] = HPAF-II Cancer Cell Toxicity qHTS against the NCATS CANVASS Library (AID 1347346); note: % is set by controls: 0 for no effect and ±100 for the full control effect; nearly all actives have a fitted effect of over 55% in size
Outline: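 1000 HPAF-II cells/well; 4 h pre-incubation; 11-pnt compound titration; 72 h, 37 degrees C/5% CO2; CellTiter-Glo, 15 min RT; luminescence read.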

[11] = OV-SAHO Cancer Cell Toxicity qHTS against the NCATS CANVASS Library (AID 1347348); note: % is set by controls: 0 for no effect and ±100 for the full control effect; nearly all actives have a fitted effect of over 55% in size
Outline: as §1

[12] = Panc-1005 Cancer Cell Toxicity qHTS against the NCATS CANVASS Library (AID 1347349); note: potency is the fitted concentration of half-maximal effect; nearly all actives have a fitted effect of over 60% in size
Outline: as §1

[13] = A2780 Cisplatin Sensitive Ovarian Cancer Cell Toxicity qHTS against the NCATS CANVASS Library (AID 1347353); note: % is set by controls: 0 for no effect and ±100 for the full control effect; nearly all actives have a fitted effect of over 60% in size
Outline: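 750 cells/well, 4 h settle; 11-pt cpd titration; 72 h, 37 °C, 5% CO2; ATPLite 10 min RT; luminescence read.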

[14] = UWB1.289-WTBRCA1 Cancer Cell Toxicity qHTS against the NCATS CANVASS Library (AID 1347354); note: % is set by controls: 0 for no effect and ±100 for the full control effect
Outline: (§2)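 1000 cells/well, 4 h pre-incubation 37 °C/5% CO2; 11-pnt titration; 72 h; CellTiter-Glo 15 min RT, luminescence.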

[15] = HEK-293 Cancer Cell Toxicity qHTS against the NCATS CANVASS Library (AID 1347355); note: % is set by controls: 0 for no effect and ±100 for the full control effect; nearly all actives have a fitted effect of over 65% in size
Outline: as §2

[16] = HPAF-II 24hr Apoptosis Induction qHTS against the NCATS CANVASS Library (AID 1347356); note: 0% is about no effect
Outline: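 500 HPAF-II cells/well; compounds in 11-pnt qHTS; 24 h, 37 C/5% CO2; Caspase-Glo 3/7 added, 15 min RT dark; luminescence read. Doxorubicin control.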

[17] = HEK293 18hr Apoptosis Induction qHTS against the NCATS CANVASS Library (AID 1347357); note: 0% is about no effect
Outline: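 HEK293 cells (500 per well, DMEM with 10% FBS) were treated with natural products, incubated 18 hours at 37 degrees C, then caspase-3/7 activity was read by Caspase-Glo luminescence after 15 min at room temperature.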

[18] = HPAF-II 12hr Apoptosis Induction qHTS against the NCATS CANVASS Library (AID 1347358); note: 0% is about no effect
Outline: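 Caspase-Glo 3/7 luminescence (DEVD substrate) reports caspase activity in HPAF-II cells after 12 h compound treatment at 37 degrees C. Compounds were tested in an 11-point series. Doxorubicin served as control.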

[19] = HEK293 24hr Apoptosis Induction qHTS against the NCATS CANVASS Library (AID 1347359); note: 0% is about no effect
Outline: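 HEK293 cells (500/well, DMEM + 10% FBS) were exposed to compounds in an 11-point series for 24 hours at 37 degrees C, then caspase-3/7 activity was read by Caspase-Glo DEVD luciferase luminescence after 15 min.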

[20] = HEK293 12hr Apoptosis Induction qHTS against the NCATS CANVASS Library (AID 1347361); note: 0% is about no effect
Outline: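 Read-out: Caspase-Glo 3/7 luminescence (DEVD substrate), 15 min RT. Preceded by 12 h compound exposure of HEK293, 500 cells/well, 11-pt qHTS titration; doxorubicin titration as control.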

O=C(OC1Cc2c(O)cc(O)cc2OC1c1cc(O)c(O)c(O)c1)c1cc(O)c(O)c(O)c1 (stereo not drawn)
13.6%: max response ([3]; measured here: lipid channel max response)
1.63%: max response ([3]; measured here: cell count channel max response)
active: Potency [4] 7.94 µM | Potency [6] 1.56 µM | Potency [7] 7.94 µM | Potency [8] 89.1 µM | Potency [12] 18.8 µM
inactive: outcome [1] | outcome [2] | activity change, negative = inhibition ([3]; at 57.5 µM (top of the series)) 7.9% | Potency (Furin (Homo sapiens)) | Potency [5] | Potency [9] | Potency [10] | Potency [11] | Potency [13] | Potency [14] | Potency [15] | outcome [16] | Potency [17] | Potency [18] | Potency [19] | Potency [20]
